Screening data (PubChem BioAssay)
The list is not random: actives were taken first. Their share in the collection is about 11%.
NIH3T3 tox – Cytotoxic Profiling in NIH 3T3 Cell Line of Diverse Libraries Using Quantitative High-Throughput Screening; NIH 3T3 viability, CellTiter-Glo ATP luminescence, 48-72 h; Potency, µM (top dose mostly 96.7 µM), for inactives: at the top dose activity change, negative = cytotoxicity, hits mostly inhibitors; hit rate 4.3% among 94,000; AID 1345082, 2018; further: nearly all actives have a fitted effect of over 55% in size
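Cytotoxicity is measured as loss of cellular ATP: NIH 3T3 cells (400/well) are exposed to compound for 48 or 72 hr at 37 °C, then CellTiter-Glo luminescence is imaged after 10 min at room temperature.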
HEK293 tox – Cytotoxic Profiling in HEK 293 Cell Line of Diverse Libraries Using Quantitative High-Throughput Screening | HEK 293 viability, ATP luminescence (CellTiter-Glo), 48-72 h | Potency, µM (top dose mostly 115 µM), for inactives: top-dose activity change, negative = cytotoxicity, most hits filed as inhibitors | hit rate 6.6% among 94,000; further: nearly all actives have a fitted effect of over 60% in size
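qHTS cytotoxicity; HEK 293, 250 cells/well; compound pinned; 48 or 72 hr, 37 degree Celsius, 5% CO2, 95% humidity; CellTiter-Glo, 10 min RT; luminescence (ATP).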
hNpr1 antagonist – Natriuretic polypeptide receptor (hNpr1) antagonism - Primary qHTS; HEK293 hNpr1 GloSensor cGMP, ANP-stimulated luminescence; Potency, µM (highest dose often 46.3 µM), without a hit: at the highest dose activity change, negative = inhibition, usual class: inhibitors; hit rate 1.6% among 76,000; calls by dose curve; further: nearly all actives have a fitted effect of over 60% in size
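HEK293 cells stably expressing human Npr1 and cGMP GloSensor pGS-40F, loaded 2 h with 2% GloSensor reagent, given compound 30 min at room temperature. Luminescence read before and 20 min after 0.1 nM hNppA.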
Luciferase inh – Firefly luciferase inhibition profiling of diverse chemical library using quantitative high-throughput screening. Luciferin 4-monooxygenase (Photinus pyralis), P08659. AID 1347043, 2019. purified P. pyralis luciferase, luminescence, biochemical. hit rate 2.5% among 76,000. Potency, µM (series often up to 115 µM), hits mostly inhibitors; further: nearly all actives have a fitted effect of over 65% in size
Target sequence (P08659 whole entry, looked up): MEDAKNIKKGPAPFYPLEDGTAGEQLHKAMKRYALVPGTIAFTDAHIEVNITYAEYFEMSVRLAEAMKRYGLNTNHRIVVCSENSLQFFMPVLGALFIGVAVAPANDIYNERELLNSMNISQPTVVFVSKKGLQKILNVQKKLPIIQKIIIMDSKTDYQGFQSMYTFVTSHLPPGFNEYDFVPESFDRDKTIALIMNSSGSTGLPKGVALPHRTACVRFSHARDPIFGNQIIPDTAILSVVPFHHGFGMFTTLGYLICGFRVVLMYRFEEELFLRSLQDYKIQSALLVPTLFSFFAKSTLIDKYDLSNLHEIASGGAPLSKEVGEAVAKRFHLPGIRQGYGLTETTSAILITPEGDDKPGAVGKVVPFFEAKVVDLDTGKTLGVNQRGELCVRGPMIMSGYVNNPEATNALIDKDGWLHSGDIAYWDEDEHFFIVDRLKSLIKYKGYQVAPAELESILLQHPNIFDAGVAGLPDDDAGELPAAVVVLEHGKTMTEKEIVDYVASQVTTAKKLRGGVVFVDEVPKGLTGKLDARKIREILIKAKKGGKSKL
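Luminescence read by CCD imaging after purified firefly luciferase (10nM final) was added to substrate buffer holding 10uM D-luciferin and 10uM ATP, pH 7.5, pre-dosed with compound.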
Active calls of the source: *; i = inactive; ? = inconclusive; . = no result given; [ ] = another dose, or the depositor's remark. Unless noted, the call rests on the fitted dose curve; in most records, active means well fitted curve in the direction sought with a large enough effect; inconclusive means small, poorly fitted or top-dose-only effect, or another doubt; inactive means no such curve, though single readings can be large; an effect the other way counts as inactive or inconclusive. On the % scale 0 is the no-effect control and ±100 the full control effect; potency means the concentration at half of the fitted maximal effect.

SMILES | NIH3T3 tox | HEK293 tox | hNpr1 antagonist | Luciferase inh
CC(C)c1ccc(CN2CC[C@@H]3OCC(=O)N(Cc4ccccc4)[C@H]3CC2)cc1 | 35µM* | 32µM* | ? | i
O=C(c1cccc(OC(F)(F)F)c1)N1CCN(c2cc(-c3ccc(F)cc3)[nH]n2)CC1 | 35µM* | ? | ? | i
COc1ccc(NC(=O)N[C@H]2C[C@@H](c3nc(-c4ccc(F)cc4)no3)N(C)C2)cc1 | ? | -38%[172 µM] | 0%[70.6 µM] | i
CCCN(C)c1nccnc1OC1CCN(C(=O)c2cccc(OC)c2OC)C1 (centres undefined) | ? | ? | -15% | 32µM*
COc1ccc(-c2ccc(C(=O)N3CCCC3)c(Cl)c2)nn1 | 32µM* | ? | . | .
Cn1c2c(c3ccccc31)CN(C(=O)Nc1ccccc1F)CC2 | 35µM* | 45µM* | -3% | ?
CN1c2cc(C(=O)Nc3ccc(Oc4ccccc4)cc3)ccc2C(=O)N2CCCCCC21 (centres undefined) | ? | 10µM* | ? | ?
CN(C(=O)c1ccc(F)cc1)C1CCCc2ccccc21 (centres undefined) | ? | 100µM* | -1%[70.6 µM] | ?
O=C(C1CCCN(Cc2cccc(-c3cccs3)c2)C1)N1CCN(Cc2ccccc2)CC1 (centres undefined) | 35µM* | ? | . | .
Cc1ccc2cc(CCC(=O)N3CCOCC3)c(=O)[nH]c2c1 | 3% | -4% | -15% | 32µM*
Cc1cc2cc(-c3c(C)noc3C)nc(-c3ccccc3)c2o1 | ? | ? | 6%[70.6 µM] | i
O=C(Cn1nc2c(cc1=O)CCCCC2)N1CCN(Cc2ccccc2Cl)CC1 | -16% | ? | 4% | i
O=C1COc2ccc(-c3ccccc3)nc2CN1Cc1ccc(F)cc1 | ? | ? | -18%[70.6 µM] | i
Cc1nc2cccnc2n1CC1CCCN(S(=O)(=O)c2cccc(Br)c2)C1 (centres undefined) | ? | 45µM* | ? | i
CC(CCc1ccccc1)NC(=O)C1CN(C2CCCC2)C(=O)N1 (centres undefined) | -20%[138 µM] | -2%[172 µM] | . | .
COc1ccc(F)cc1-c1cccc(C(=O)NCCNC(=O)c2ccc(F)cc2)c1 | ? | 35µM* | . | .
Cc1ccc(NC(=O)C2CCc3nnc(CN[S+](C)(=O)[O-])n32)cc1 (centres undefined) | -26% | 4% | . | .
CC(C)C[C@@H]1N[C@H](C(=O)NCc2ccccc2)Cc2cn(Cc3ccncc3)c3cccc1c23 | ? | ? | -5% | i
O=C1CC(c2ccccc2)N(C(=O)C2CC2)CCCN(C(=O)c2ccsc2)CCN1 (centres undefined) | -8% | 2% | -3% | i
O=C(NC1CC1)C1CCCN1c1nccc(Nc2ccccc2F)n1 (centres undefined) | -26% | -25% | . | .
O=C(NC1CCCCC1)c1nc2sccn2c1-c1ccc(C(F)(F)F)cc1 | 40µM* | ? | . | .
COc1ccc(OCC2CN(Cc3cccs3)[S+](=O)([O-])c3cnccc3O2)cc1 (centres undefined) | -26%[46.1 µM] | ? | . | .
CSc1ccc(-c2cccc(C(=O)NCCN[S+](=O)([O-])c3ccc(C)cc3)c2)cc1 | ? | 40µM* | . | .
CNC(=O)c1cc(C)nc2onc(C3CCN(C(=O)c4ccncc4)C3)c12 (centres undefined) | -18% | 4% | . | .
c1ccc(-c2cc(CC3(NCC4CCCCC4)COC3)no2)cc1 | ? | 100µM* | ? | i
SMILES | NIH3T3 tox | HEK293 tox | hNpr1 antagonist | Luciferase inh
Clc1cccc(-c2ncc[nH]2)c1 | -10%[174 µM] | 3%[230 µM] | . | .
CCN1CCC2(CCC1=O)CN(Cc1ccc(C)c3ccccc13)CCN2C (centres undefined) | -11% | 79µM* | 5% | i
O=C(c1ccc(F)cc1)N1CCN(c2nccc(Nc3ccccc3F)n2)CC1 | 32µM* | 40µM* | . | .
Cc1ccsc1C(=O)Nc1ccc2ncnc(N3CCCCC3)c2c1 | 35µM* | 32µM* | ? | i
CN(Cc1cc(C[C@@H]2C[C@H](NC(=O)C(C)(C)C)C2(C)C)no1)c1ccccc1 | ? | 89µM* | ? | i
COc1ccc(-c2ccc(C(=O)N(C)c3ccccc3)cc2)nn1 | 13µM* | 22µM* | . | .
O=C(COc1ccccc1)N[C@H]1CO[C@H]2[C@@H]1OC[C@@H]2Nc1nccc(-c2ccco2)n1 | 89µM* | ? | -1%[70.6 µM] | i
Cc1cc(-c2cnc(Nc3ccc(F)cc3)c3c2CCO3)ccn1 | ? | ? | -18%[70.6 µM] | i
CN1c2cc(C(=O)N3CCN(c4ccccc4)CC3)ccc2C(=O)N2CCCCCC21 (centres undefined) | ? | ? | -1% | i
O=C(C[C@@H]1CCNC[C@@H]1Cc1cc(-c2ccccc2)on1)NCc1cccs1 | ? | 89µM* | -3%[70.6 µM] | i
CCNC(=O)N1CCC(Cc2ccc(C(=O)NCCN3CCCCC3)cc2)CC1 | -21% | -1% | -2% | i
COc1ccc(C(=O)N2CCCC(C(=O)N3CCC(N4CCCC4=O)CC3)C2)cc1 (centres undefined) | -8% | 3% | . | .
O=[S+]([O-])(Nc1cccnc1)c1ccc2c(c1)OCCN(Cc1ccccc1)C2 | ? | ? | ? | i
CN1CCC(NC(=O)c2cccc3c2CCN3C(=O)C2CC2)CC1 | -10% | 2% | 4% | i
O=C(C1CCCN1C(=O)c1ccc(Cl)nc1)N1CCCC(c2nc3ncccc3[nH]2)C1 (centres undefined) | -9% | 0% | . | .
C=CCNc1ncnc2c1CCN(C(=O)c1ccccc1OCC)CC2 | -4% | -17% | -4% | i
COc1ccc(-c2cc(-c3cccc(CO)c3)cn3cncc23)cc1 | 56µM* | 79µM* | -20%[70.6 µM] | i
COc1ccc(CN2CCNc3cnc(Nc4ccccc4)cc3C2)cc1O | ? | ? | 0%[70.6 µM] | i
COc1ccc(-c2cc(N3CCCC(NC(=O)c4ccc(C)s4)C3)n[nH]2)cc1 (centres undefined) | ? | ? | -14% | 28µM*
COc1ccccc1Nc1ccnc(N2CCN(C(=O)Nc3ccc(Cl)cc3)CC2)n1 | 40µM* | 40µM* | . | .
